Among the data in PubChem BioAssay (NCI) are growth values, retold here.

Values joined by “and” are separate entries in the source; they are usually repeats but may differ in a detail not shown here. Identical values can stand only once. About 83,000 compounds went through this panel and 20% of them were active in at least one assay; those are over-represented in the sample as a whole.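 Note: values are percent growth. 100 is the growth of untreated cells, values between 100 and 0 indicate rising inhibition; between -100 and 0 indicates cell death.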 A number with no mark means an inactive call. Active and inactive are the calls of the source. The calls were made as follows: active = growth percent below 10; inactive = the rest.

In this assay the test system is MDA-MB-468 breast. Briefly: NCI-60 one-dose screen, 48 h (100 = growth as untreated, 0 = no growth, -100 = all killed). The conditions noted are these: 10 µM unless noted.
Regarding `Cc1cc(-c2ccc(N=Nc3c(S(=O)(=O)O)cc4cc(S(=O)(=O)O)cc(N)c4c3O)c(C)c2)ccc1N=Nc1cc(S(=O)(=O)O)c2ccccc2c1O`, the growth is 105%.

For the compound `Cc1ccc(NC(=O)NC(=O)CSc2nc3ccccc3nc2C)cc1`, the growth was 19.6%. Turning to `O=C(Nc1ccc(F)cc1)c1cc([N+](=O)[O-])ccc1O`, the growth is 56.3%. The result for `N#Cc1c(-c2ccc(Br)cc2)cc(-c2c[nH]c3ccccc23)nc1N` reads 7.56% (active). The result for `CC(C)(C)c1cc(C[P+](c2ccccc2)(c2ccccc2)c2ccccc2)cc(C(C)(C)C)c1O` reads -2.61% (active). For `COc1ccc(/C=C2\N=C(c3ccccc3)N(c3cc(OC)c(OC)cc3C(=O)N3N=C(C)CC3=O)C2=O)cc1`, the growth is 93%. The result for `N#Cc1ccc(NC(=O)Nc2ccc(Oc3ccc(NC(=O)Nc4ccc(C#N)cc4)cc3)cc2)cc1` reads 26%; that for `Cc1[nH]c(C(=O)Nc2ccccc2OCc2cccc(C(=O)NCCN)c2)cc1Cl`, 34.3%; that for `CN(C)c1ccc(/C=C(\C#N)c2ccccc2)cc1`, 4.19% (active) and -2.35% (active) and 4.76% (active).

As for `O=C(CCl)Oc1ccc(OC(=O)CCl)cc1`, the growth was 78.4%. The result for `CC[C@H](CC[C@@H](C)[C@H]1CC[C@H]2[C@@H]3CC=C4C[C@@H](O)CC[C@]4(C)[C@H]3CC[C@]12C)C(C)C` reads 98.7% and 91.8%.

For the compound `O=c1c2c(c3ccccc3n1-c1ccccc1)NC(=S)NC2c1ccccc1` (stereo not given), the growth is 74.4%. The result for `COc1ccc(-n2nnc(C(=O)NCCc3c[nH]c4ccc(F)cc34)c2C)cc1` reads 109%. `Cc1ccc(S(=O)(=O)N(CC[C@@H]2C[C@H]2c2cc3ccccc3o2)C(=O)NC2CCCCC2)cc1`: the growth is 95.3%. As for `COc1ccc(-c2c(N)noc2-c2cc(OC)c3c(c2)OCCO3)cc1`, the figure is -1.87% (active); as for `CCOC(=O)c1cc2c(n1Cc1cccc(OC)c1)-c1oncc1CC2`, -2.28% (active).

`O=C(CCCC(=O)N/N=C/c1cc(Cl)ccc1O)N/N=C\c1cc(Cl)ccc1O`: the growth is 10.3%. For `CC/C(=C/c1cc(OC)ccc1O)c1ccc2cc(OC)ccc2[o+]1`, the growth was 45.8%. As for `Fc1ccc(C2CC(c3cccc(Nc4ccncc4)c3)=NN2c2ccc(Cl)cc2)cc1` (stereo not given), the figure is 63.6%; as for `COc1ccc(/C=C(\C(=O)NCc2cccnc2)S(=O)(=O)c2ccccc2)cc1OC`, 1.86% (active). The result for `C=C1C(=O)O[C@H]2[C@H]1CC/C(COC(=O)NCCc1ccc(OC)cc1)=C\CC[C@@]1(C)O[C@@H]21` reads -2.57% (active); that for `Cc1cccc(OCC(O)CN2CCN(c3ccc(Cl)cc3)CC2)c1` (stereo not given), 112%. The result for `O=C1/C(=C/c2ccc(Br)cc2)C=C(c2ccccc2)N1CCc1ccccc1` reads 45%.

Take `N[C@@H]1CCC[C@H]1NCCCCN1C(=O)c2cccc3cc([N+](=O)[O-])cc(c23)C1=O`: the growth was 31.9%. As for `CCN1/C(=C/C=C/c2n(-c3ccccc3)c3ccc(-c4nc5ccccc5s4)cc3[n+]2CC)N(c2ccccc2)c2ccc(-c3nc4ccccc4s3)cc21`, the figure is 8.94% (active); as for `O=C(Nc1ccncc1)C(=O)c1cn(S(=O)(=O)c2ccc(F)cc2)c2ccccc12`, 14.9%; as for `C=C1C(=O)O[C@H]2[C@H]1CC/C(CNC(=O)/C=C/c1ccc(Cl)cc1Cl)=C\CC[C@@]1(C)O[C@@H]21`, -89.2% (active). As for `c1ccc(-c2nnc(-c3c[nH]c4ncccc34)s2)cc1`, the figure is 79.9%. As for `C/C(Cc1ccc(Cl)cc1)=C(\c1ccc(OCCCN(C)C)cc1)c1ccc(OC(=O)Cc2ccccc2)cc1`, the figure is 111%; as for `CCOC(=O)c1c(NC(=O)c2ccc(C(C)(C)C)cc2)sc2cc(O)ccc12`, 87.9%; as for `CC(=O)OCCC/C(=C/c1cc2ccccc2c2ccccc12)[N+](=O)[O-]`, -69% (active). For the compound `O=[N+]([O-])c1ccc(/C=C/C2(CCl)OCCO2)cc1`, the growth is 108%. Turning to `COc1ccc(C2C=C(c3ccc(Cl)cc3)N=C3SC=CN32)c(Br)c1` (stereo not given), the growth is 61%. As for `CN1CCN(Cc2ccc(NC(=O)c3cncc(C#Cc4cnc5ccc(O[C@@H]6CCOC6)nn45)c3)cc2C(F)(F)F)CC1`, the figure is -72.6% (active); as for `COc1ccc(-c2ccc(C)n2-c2ccc(-c3nc4ccccc4s3)cc2)cc1`, 3.77% (active); as for `CC(C)(O)C1CCCN1C(=O)c1ccccc1I` (stereo not given), 73%.

For the compound `O=C1/C(=C/c2ccc([N+](=O)[O-])o2)Oc2ccc(Br)cc21`, the growth is 65.3%. As for `O=[N+]([O-])c1ccc(Cl)c(-c2cc(CCCCO)on2)c1`, the figure is 98.3%; as for `O=C1[C@H]2Cc3c([nH]c4ccccc34)[C@@H](c3c(Cl)cccc3Cl)N2C(=O)CN1C1CCN(Cc2ccccc2)CC1`, 97.7%; as for `COC(=O)c1[nH]nc2c1C1(C(=O)c3cccc4cccc1c34)C(C#N)=C(N)O2` (stereo not given), 86.3%.
